Assay results from PubChem BioAssay AID1159580 (chemical genetic matrix, 2015).
The campaign covered roughly 5,500 compounds. About 2,000 (36%) were called active. Inconclusive results (about 18%) are left out. Cut-off read from the data, not from the text of the source: active = normalized growth mostly below about 0.91 (no sharp cut-off); inconclusive = no clear call, values can overlap the other calls; inactive = mostly above about 0.92. The list shows a part of the results.

Experiment: chemical genetic growth profiling, strain panel (AID 1159580);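 note: tested at 20 µM; growth read once vehicle control cultures reached saturation at 30 °C; 1 = growth at the plate median or of vehicle wells; lower values mean less growth of the strain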
Conditions: S. cerevisiae deletion strains, growth OD

Measured: normalized growth

S=C(S)OC1CC2CC1C1CCCC21 (stereo not given)
inactive: locus YAL040C, strain CLN3, active compounds read low 1 | locus YCL061C, strain MRC1 (second series), active compounds read low 1.01 | locus YDR363W, strain ESC2, active compounds read low 1.02 | locus YER002W, strain NOP16, active compounds read low 1.01 | locus YGR078C, strain PAC10, active compounds read low 1 | locus YJR075W, strain HOC1, active compounds read low 1 | locus YMR307W, strain GAS1, active compounds read low 1.01 | locus YNL128W, strain TEP1, active compounds read low 1.01 | locus YNL175C, strain NOP13, active compounds read low 1.02 | locus YNL197C, strain WHI3, active compounds read low 1.03 | locus YNL224C, strain SQS1, active compounds read low 1.06 | locus YNL322C, strain KRE1, active compounds read low 1.01 | locus YOR083W, strain WHI5 (second series), active compounds read low 1 | locus YPL055C, strain LGE1, active compounds read low 0.943 | locus YPL241C, strain CIN2, active compounds read low 1.01
